# From PubChem BioAssay
# Shiga inhibitor = A qHTS for Small Molecule Inhibitors of Shiga Toxin; AID 2315, 2010; Vero cells, Shiga toxin protein synthesis inhibition reporter; inhibition, % at 38.7 µM; hit rate 9.2% among 290,000; in the data active = inhibition mostly above about 28%, no sharp cut-off; inactive = mostly below about 43%; also: 0% is about no effect
# Pf growth 48h = Primary qHTS for delayed death inhibitors of the malarial parasite plastid, 48 hour incubation; hit rate 5.9% among 310,000; Potency, µM (top dose mostly 28.7 µM), for the others: at the top dose activity change, negative = inhibition, usual class: inhibitors; AID 504832, 2011; P. falciparum luciferase growth in erythrocytes, 48 h; also: potency is read from the fitted curve at half-maximal effect; % is scaled to controls: 0 for no effect and ±100 for the full control effect
#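 Here the parasites carry a stable luciferase gene and grow inside erythrocytes in Albumax-based RPMI medium with compound for one erythrocytic cycle. Activity is scored as loss of luminescent signal.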
# AMA1 RON2 block = qHTS for Inhibitors of AMA1-RON; Towards Development of Antimalarial Drug Lead: Primary Screen | Plasmodium falciparum AMA1 (3D7) - RON2 peptide interaction | AlphaScreen AMA1-biotinylated RON2 peptide binding | Potency, µM (titrated, usually from 58.2 µM), without a hit: top-dose activity change, negative = inhibition, most hits filed as inhibitors | hit rate 0.2% among 360,000;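 also: potency is read from the fitted curve at half-maximal effect; 0% = vehicle wells and -100% = peptide control; nearly all actives have a fitted effect of over 45% in size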
#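 AMA1 (3D7) with his tag at 25 nM final met compounds first, then biotinylated RON2 peptide at 25 nM; detection used donor plus acceptor beads, 10 µg/mL apiece, read by AlphaScreen after 30 min at room temperature.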
# Cycloheximide cs = Cycloheximide Counterscreen for Small Molecule Inhibitors of Shiga Toxin; max response, %; cell reporter, cycloheximide protein synthesis inhibition counterscreen; hit rate 12% among 300,000; in the data active = max response mostly above about 13%, no sharp cut-off; inactive = mostly below about 14%; also: read at 38.3 µM for the half of the compounds with a filed dose; 0% is about no effect
# Pf growth 96h = Primary qHTS for delayed death inhibitors of the malarial parasite plastid, 96 hour incubation. P. falciparum luciferase reporter growth, 96 h. Potency, µM (top dose mostly 28.7 µM), for the others: top-dose activity change, negative = inhibition, actives largely listed as inhibitors. hit rate 6.9% among 320,000; also: potency is read from the fitted curve at half-maximal effect; % is scaled to controls: 0 for no effect and ±100 for the full control effect
#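 Parasite growth measured via integrated firefly luciferase reporter in P. falciparum. Infected erythrocytes at 2% hematocrit, 0.05% parasitemia final were treated 96 hours at 37 C under 5% CO2, and luminescence was read.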
# SARS PLpro yeast = qHTS of Yeast-based Assay for SARS-CoV PLP. S. cerevisiae expressing SARS-CoV PLpro, growth rescue. Potency, µM (highest dose often 32.9 µM), for inactives: at the top dose activity, positive = growth rescue, hits mostly activators. hit rate 0.19% among 330,000. AID 485353, 2010; calls by dose curve; also: potency is read from the fitted curve at half-maximal effect; 0% is about no effect; nearly all actives have a fitted effect of over 55% in size
# Starred values were filed as active, the others as inactive; i = inactive; ? = inconclusive; / = no result shown; ! = not confirmed by another sample; [ ] = dose if it differs, or a comment. Sampled rows, rich in hits. Any-hit rate of the full collection: about 19%. Unless noted, calls follow the shape of the dose curve; as a rule, active = well fitted curve in the direction sought with a large enough effect; inconclusive = small, poorly fitted or top-dose-only effect, or another doubt; inactive = no such curve, though single readings can be large; an effect the other way counts as inactive or inconclusive.
SMILES,Shiga inhibitor,Pf growth 48h,AMA1 RON2 block,Cycloheximide cs,Pf growth 96h,SARS PLpro yeast
Cc1ccc(Cn2ccc(NC(=O)CCSc3nc(-c4ccco4)cc(C(F)(F)F)n3)n2)cc1,10,10µM*,14%,5,/,-3%
Cc1cc(C)c(C(O)c2ncc(-c3ccccc3Cl)[nH]2)c(C)c1 (stereo not drawn),/,/,3%,/,/,/
Cn1c(/C=N/Nc2nc3ccccc3[nH]2)nc2ccccc21,154*,-17%,-20%,34*,?,-18%
O=C(Nc1cc(Cl)ccc1Cl)c1ccco1,/,-10%,0%,0,2%,2%
Cc1cc(C)n2nc(C(=O)Nc3ccc4c(c3)CCC4)nc2n1,104*,58%,-12%,34*,-3%,-1%
CC1(C(=O)NCc2cccnc2)CCN1C(=O)Cc1cccs1 (stereo not drawn),/,/,-2%,/,/,/
O=C(N/N=C/c1ccco1)c1cccc(NC(=O)c2cccc(Cl)c2)c1,81*,-7%,1%,41*,-20%,-3%
O=C(O)c1ccc(COc2ccccc2/C=C2/NC(=O)N(c3cccc(Cl)c3)C2=O)cc1,23,18%,9%[11.6 µM],-3,?,-2%
CS(=O)(=O)N(CC(=O)Nc1ccccc1Sc1ccccc1)c1cccc(Br)c1,-5,13µM*,-1%,-3,?,?
Cc1nn(-c2ccccc2)c(Cl)c1/C=N/Nc1nc2ccccc2n1C,79*,-67%,12%,54*,?,0%
O=C(CCCSc1ccccc1)Nc1nc(-c2ccccn2)cs1,-8,/,?,7,7.4µM*,-11%
CCOC(=O)CCNC(=O)N1CCCC(C(=O)c2cccc(OC(C)C)c2)C1 (stereo not drawn),-2,10%,15%,-3,?,-2%
O=S(=O)(c1ccc(F)cc1)N1CCCC(c2nc(-c3ccc(F)cc3)no2)C1 (stereo not drawn),/,18%,-3%,/,-3%,2%
COc1ccc(CCNC(=O)c2cnn3cccnc23)cc1OC,-5,-1%,8%,-1,/,9%
C[C@@H]1OC(Oc2ccccc2-c2cc(=O)c3c(O)cc(O)c([C@@H]4O[C@H](CO)[C@@H](O)[C@H](O)[C@H]4O)c3o2)[C@H](O)[C@H](O)[C@H]1O (stereo partly drawn),-4,/,/,0,/,/
O=C(Nc1scc(-c2ccc(Br)cc2)c1C(=O)O)c1ccccc1F,/,/,-5%,/,/,/
C/C(=N/OC(=O)c1c(-c2c(Cl)cccc2Cl)noc1C)c1cnccn1,-7,3%,-14%,-2,-2%,-1%
C[C@@H]1CN([C@@H](C)CO)C(=O)CCCn2nncc2CO[C@@H]1CN(C)C(=O)c1ccc(N2CCN(C)CC2)cc1,/,/,-5%,/,/,/
CCCOc1ccccc1C1C(C(=O)OC)=CN(C(C)C)C=C1C(=O)OC,29,13µM*,61%,-2,/,1%
NC(=O)C1CCCN(CC(O)COCc2ccc(Cl)cc2)C1 (stereo not drawn),-6,/,?,2,10%,-2%
O=C(Cc1sc(-c2ccccc2Cl)nc1-c1ccccc1)Nc1ccc(F)cc1,-20,?,8%,1,/,9%
N#Cc1ccc(OCC(=O)N2CCN(c3ccc(C(F)(F)F)cn3)CC2)cc1,/,?,4%,/,4.1µM*,7%[6.58 µM]
Nc1nonc1-c1noc(CCCN2C(=O)c3ccccc3C2=O)n1,98*,83%,4%,112*,87%,12%
Cc1ccc(CNc2nc(N)c([N+](=O)[O-])c(NCCO)n2)cc1,22,?,-2%,10,8.3µM*,0%
COC(=O)c1sccc1NC(=O)c1ccoc1C,12,15%,-1%,-4,0%[5.75 µM],4%
SMILES,Shiga inhibitor,Pf growth 48h,AMA1 RON2 block,Cycloheximide cs,Pf growth 96h,SARS PLpro yeast
c1ccc(CCNc2nc(-c3ccncc3)cs2)cc1,52,87%,1%,29*,33%,-4%
C=CCN1CCc2nc(N)sc2CC1,-5,-13%,7%,-9,6.7µM*!,4%
Cc1ccc(C(=O)NCC(C)(C)O)cc1,-1,?,-28%,-1,?,1%
CCOC(=S)NC(=O)c1sc2ccccc2c1Cl,27,42%,43%,32*,?,-13%
CCOC(=O)c1ccc(NC(=S)N2CCN(Cc3ccccc3)CC2)cc1,-3,-9%,-27%,1,?,7%
Cc1cccc(-c2nnc(SCc3ccccc3)o2)c1,92*,91%,39%,28*,31%,-6%
O=C(c1cc2ccccn2n1)N1CCN(c2cccc(C(F)(F)F)c2)CC1,-8,5%,-6%,-1,9.3µM*,-5%
O=C(c1ccc2c(=O)n3c(nc2c1)CCCCC3)N1CCN(c2ccc(Cl)cc2)CC1,-4,-17%,0%,1,?,1%
O=C(N/N=C/c1cccs1)c1cccnc1,27,3%,46%,3,-29%,-1%
COc1ccc(CCn2c(C)cc3c(c2=O)C(c2ccc4c(c2)OCO4)C(C#N)=C(N)O3)cc1OC (stereo not drawn),-17,8.3µM*,0%,-3,/,-2%
Cc1cc(C)nc(NN=C(c2ccccc2)c2ccccc2)n1,-3,?,8%,-4,13µM*,-23%
O=C(Nc1ccccc1Cl)c1ccccc1Cc1ccccc1,9,13%,15%,18,0%,?
CC1(c2ccc3ccccc3c2)CCC(=O)O1 (stereo not drawn),/,/,6%,/,/,/
NC(=O)c1cccc(-c2coc3c(C(=O)NCCc4ccccc4)cccc23)c1,/,/,-1%,/,/,/
CC(C)CCN1NC2(CCCC(C)C2)NC1=S (stereo not drawn),25,?,60%,8,0%,0%
CC(=O)Nc1ccc(NC(=O)c2ccc(-c3ccc([N+](=O)[O-])cc3)o2)cc1,1,-5%,-17%,-2,12%,3%
CC(=O)NC(Cc1ccc(O)cc1)C(=O)NN (stereo not drawn),-2,-25%,34%,3,-21%,3%
COc1cccc(C(=O)/C=C/c2ccc(SC)cc2)c1,80*,-2%,-2%,49*,-29%,-20%
O=C(c1cccs1)N1CCc2ccccc2C1,1,13%,-9%,-2,22%,1%
CCOC(=O)c1sc(Nc2nc3c(OC)cccc3s2)cc1C,108*,-57%,-11%[11.6 µM],53*,-64%,-128%
Cn1cc(C(=O)NC2CCCCC2)c(=O)c2cc(S(=O)(=O)N3CCOCC3)ccc21,-2,?,-5%,1,?,6%
